# According to PubChem BioAssay:
# Calls of active or inactive are those of the source.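 The calls were made as follows, unless noted: active = GFP response above 150% of the DMSO level; inconclusive = fewer than 70 events counted for a yeast strain; inactive = the rest.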
# Experiments:
# [1] = RPL19A-GFP modulators, yeast TOR pathway, confirmation, cell-based, S. cerevisiae, flow cytometry, cherry picks, mother/daughter gates (AID 2270;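 active = GFP response below 50% of the DMSO control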); details: S. cerevisiae RPL19A-GFP strain, 3 h, at 10 µM, stronger effect = lower value, 100 = same GFP as DMSO wells
# [2] = LAP4-GFP expression modulators in yeast, confirmation, cell-based, cherry picks, flow cytometry, mother/daughter gates (AID 2271;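 active = GFP response above 150% of the DMSO control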;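 also: ratio of sample to DMSO plate mean so 100% equals DMSO level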); details: S. cerevisiae LAP4-GFP strain, 3 h, at 10 µM, stronger effect = higher value, 100 means same as DMSO control
# [3] = modulators of MEP2-GFP levels in yeast, confirmation, S. cerevisiae, flow cytometry GFP, cherry picks (AID 2272;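 active = GFP response above 150% of the DMSO control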;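 also: ratio of well signal to plate DMSO mean so 100% equals DMSO level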); details: S. cerevisiae MEP2-GFP strain, 3 h, at 10 µM, stronger effect = higher value
# [4] = AGP1-GFP expression modulators, hit retest, confirmation, cell-based, flow cytometry, S. cerevisiae, cherry picks (AID 2273);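 also: median GFP channel fluorescence over the whole cell population gate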; details: S. cerevisiae AGP1-GFP strain, 3 h, at 10 µM
# [5] = modulators of CIT2-GFP expression in yeast, confirmation, S. cerevisiae, GFP fusion, cherry picks, mother/daughter gates (AID 2274); details: S. cerevisiae CIT2-GFP strain, flow cytometry, 3 h, at 10 µM, stronger effect = higher value
# [6] = inhibitors of CD8+ T cell-vesicle binding, pilot screen, LFA-1/ICAM-1 modulator project, MLPCN validation set, flow cytometry (AID 2523;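 active = response below a set limit, under 55% cells CD8-positive and vesicle-bound, and CD8 cells' 90th-percentile brightness under 279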;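 as to vesicle binding response: mean PE anti-B7-1 fluorescence of CD8+ cells relative to row control; 100% = QL9-loaded vesicles with DMSO vehicle in the same plate row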); details: 2C mouse CD8+ T cells, at 7 µM, stronger effect = lower value; double positive events: measured here: CD8+/vesicle+ event percentage
# [7] = molecular target: Integrin beta-1 (Homo sapiens) + Integrin alpha-4 (Homo sapiens) (UniProt P13612+P05556); test: inhibition of HUTS-21 binding to VLA-4, pilot screen, VLA-4 allosteric modulator project, U937 cells, HUTS-21 mAb, flow cytometry, validation set (AID 2674;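 active = inhibition above 50%, about 3 SD of the validation set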;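 also: antibody binding induced by the VLA-4 ligand LDV present at three times its Kd; 0% = LDV ligand with antibody and no compound and 100% = antibody without LDV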); details: HUTS-21 LIBS mAb binding, at 6.7 µM, stronger effect = higher value, binding induced by LDV ligand
# Sequence of Integrin beta-1 (Homo sapiens) + Integrin alpha-4 (Homo sapiens) (P05556 whole entry, looked up): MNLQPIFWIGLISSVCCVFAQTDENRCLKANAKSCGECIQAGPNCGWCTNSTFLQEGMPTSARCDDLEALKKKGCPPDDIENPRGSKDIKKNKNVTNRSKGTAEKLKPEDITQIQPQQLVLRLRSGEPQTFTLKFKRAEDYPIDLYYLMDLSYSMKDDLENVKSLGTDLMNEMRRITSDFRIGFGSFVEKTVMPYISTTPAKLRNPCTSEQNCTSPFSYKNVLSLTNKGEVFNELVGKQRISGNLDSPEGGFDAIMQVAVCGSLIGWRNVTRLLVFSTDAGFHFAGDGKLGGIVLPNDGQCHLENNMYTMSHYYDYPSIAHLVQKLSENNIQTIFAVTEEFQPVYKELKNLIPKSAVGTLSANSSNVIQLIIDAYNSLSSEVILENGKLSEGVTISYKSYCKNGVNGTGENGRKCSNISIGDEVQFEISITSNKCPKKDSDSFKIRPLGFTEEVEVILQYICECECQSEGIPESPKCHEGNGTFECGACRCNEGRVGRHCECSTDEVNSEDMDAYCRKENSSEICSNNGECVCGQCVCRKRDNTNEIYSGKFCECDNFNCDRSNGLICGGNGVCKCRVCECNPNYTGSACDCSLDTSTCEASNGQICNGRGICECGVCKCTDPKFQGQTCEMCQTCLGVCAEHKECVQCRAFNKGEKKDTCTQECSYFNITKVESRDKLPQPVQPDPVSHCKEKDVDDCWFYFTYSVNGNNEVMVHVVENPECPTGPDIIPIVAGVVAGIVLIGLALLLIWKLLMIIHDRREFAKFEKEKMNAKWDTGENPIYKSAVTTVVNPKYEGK
# Sequence of Integrin beta-1 (Homo sapiens) + Integrin alpha-4 (Homo sapiens) (P13612 whole entry, looked up): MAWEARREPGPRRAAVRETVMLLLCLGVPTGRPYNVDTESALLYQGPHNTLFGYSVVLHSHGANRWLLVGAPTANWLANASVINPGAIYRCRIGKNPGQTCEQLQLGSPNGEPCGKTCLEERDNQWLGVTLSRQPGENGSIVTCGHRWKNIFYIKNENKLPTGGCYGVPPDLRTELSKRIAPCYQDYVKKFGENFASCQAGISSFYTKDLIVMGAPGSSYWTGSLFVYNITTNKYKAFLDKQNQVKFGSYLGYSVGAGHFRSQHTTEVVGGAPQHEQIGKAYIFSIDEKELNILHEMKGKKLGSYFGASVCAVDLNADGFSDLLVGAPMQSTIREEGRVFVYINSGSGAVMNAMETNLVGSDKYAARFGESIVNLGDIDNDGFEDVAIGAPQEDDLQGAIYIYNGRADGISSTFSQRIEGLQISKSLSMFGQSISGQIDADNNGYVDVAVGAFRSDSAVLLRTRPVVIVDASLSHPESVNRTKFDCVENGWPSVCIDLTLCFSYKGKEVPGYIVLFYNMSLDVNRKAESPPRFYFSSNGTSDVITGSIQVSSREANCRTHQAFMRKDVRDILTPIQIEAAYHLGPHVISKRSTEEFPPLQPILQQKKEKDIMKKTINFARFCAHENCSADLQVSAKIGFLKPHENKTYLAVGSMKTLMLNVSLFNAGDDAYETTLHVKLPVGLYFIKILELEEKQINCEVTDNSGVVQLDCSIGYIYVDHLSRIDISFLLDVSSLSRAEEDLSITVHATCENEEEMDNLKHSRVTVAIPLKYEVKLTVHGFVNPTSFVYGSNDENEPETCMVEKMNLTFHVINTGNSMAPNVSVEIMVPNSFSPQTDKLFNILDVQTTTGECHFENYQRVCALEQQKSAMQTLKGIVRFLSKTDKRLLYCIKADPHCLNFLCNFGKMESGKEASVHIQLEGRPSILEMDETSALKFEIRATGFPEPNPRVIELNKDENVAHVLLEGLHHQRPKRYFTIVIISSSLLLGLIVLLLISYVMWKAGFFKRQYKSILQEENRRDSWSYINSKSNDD
# [8] = superoxide lowering in aged yeast cells, pilot screen, validation compound set (AID 2706;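 active = superoxide response below 65% of plate, a cut near 3 SD across the whole screen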;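 also: yeast exposed to compound for one week at 30 degrees C before staining; 100% = mean of all compound wells on the same plate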); details: S. cerevisiae aging, superoxide DHE fluorescence; at 10 µM, stronger effect = lower value
# [9] = molecular target: Beta-adrenergic receptor kinase 1 (Homo sapiens) (UniProt P25098); test: GRK2 binders displacing RNA aptamer, biochemical, validation, human GRK2, bead flow cytometry (AID 488806;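 active = aptamer binding inhibition above 30%, about 3 SD of noise from non-fluorescent compounds; inactive = inhibition at or below 30%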); details: bead-bound GRK2, FAM-aptamer displacement, at 10 µM, stronger effect = higher value
# Sequence of Beta-adrenergic receptor kinase 1 (Homo sapiens) (P25098 whole entry, looked up): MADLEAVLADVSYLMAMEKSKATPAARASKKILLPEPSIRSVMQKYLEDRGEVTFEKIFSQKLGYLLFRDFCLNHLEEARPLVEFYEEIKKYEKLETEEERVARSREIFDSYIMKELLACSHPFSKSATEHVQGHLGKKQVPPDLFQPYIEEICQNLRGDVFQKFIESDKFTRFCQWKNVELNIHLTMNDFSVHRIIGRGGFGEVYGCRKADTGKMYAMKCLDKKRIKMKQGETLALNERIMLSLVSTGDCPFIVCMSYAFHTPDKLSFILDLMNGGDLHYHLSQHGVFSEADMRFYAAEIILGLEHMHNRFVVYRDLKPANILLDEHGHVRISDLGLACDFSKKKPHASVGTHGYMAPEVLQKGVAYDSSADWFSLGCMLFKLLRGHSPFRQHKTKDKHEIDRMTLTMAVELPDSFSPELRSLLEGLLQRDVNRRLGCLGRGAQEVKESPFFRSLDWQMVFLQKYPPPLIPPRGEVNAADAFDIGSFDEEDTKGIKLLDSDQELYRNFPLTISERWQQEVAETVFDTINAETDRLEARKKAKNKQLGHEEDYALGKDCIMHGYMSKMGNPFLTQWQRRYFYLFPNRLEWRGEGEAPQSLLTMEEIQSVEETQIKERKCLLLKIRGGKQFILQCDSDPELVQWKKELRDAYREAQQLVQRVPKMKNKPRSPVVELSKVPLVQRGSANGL
# [10] = molecular target: Beta-2 adrenergic receptor (Homo sapiens) (UniProt P07550); test: beta2AR agonists driving receptor internalization, pilot screen, cell-based, FAP fluorogen, flow cytometry, validation set (AID 504459;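 active = percent response above 42, roughly 3 SD of non-fluorescent test compounds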;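 also: agonist-driven loss of surface beta2AR via internalization measured by FAP dye flow cytometry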); details: Am2.2-beta2AR cells, FAP surface receptor flow cytometry; at 10 µM; stronger effect = higher value
# Sequence of Beta-2 adrenergic receptor (Homo sapiens) (P07550 whole entry, looked up): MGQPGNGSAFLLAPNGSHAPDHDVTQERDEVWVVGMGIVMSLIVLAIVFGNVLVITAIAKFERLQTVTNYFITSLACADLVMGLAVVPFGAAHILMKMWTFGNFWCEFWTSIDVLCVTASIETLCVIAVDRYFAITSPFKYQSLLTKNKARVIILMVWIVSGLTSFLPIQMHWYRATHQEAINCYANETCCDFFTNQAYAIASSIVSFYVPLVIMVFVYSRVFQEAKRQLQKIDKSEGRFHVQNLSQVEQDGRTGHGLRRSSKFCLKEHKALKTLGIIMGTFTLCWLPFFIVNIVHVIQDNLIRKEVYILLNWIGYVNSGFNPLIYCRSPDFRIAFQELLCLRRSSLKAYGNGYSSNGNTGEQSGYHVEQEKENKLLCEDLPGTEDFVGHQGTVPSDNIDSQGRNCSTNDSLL
# [11] = molecular target: AP-2 complex subunit beta (Homo sapiens) (UniProt P63010); test: inhibitors of arrestin peptide binding to AP2, pilot screen, biochemical, validation set, GST-AP2 beads, flow cytometry (AID 504541;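 active = inhibition above 54%, about 3 SD of non-fluorescent compounds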;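 also: AP2 carries R879A mutation and is captured from E. coli lysate; bead-bound FITC arrestin peptide fluorescence measuring arrestin peptide binding to AP2; 0% = DMSO wells and 100% = excess unlabeled arrestin peptide control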); details: FITC arrestin peptide, at 10 µM, stronger effect = higher value, AP2 beta2 appendage fragment, R879A mutant
# Sequence of AP-2 complex subunit beta (Homo sapiens) (P63010 whole entry, looked up, the tested form may be a part, one chain of several): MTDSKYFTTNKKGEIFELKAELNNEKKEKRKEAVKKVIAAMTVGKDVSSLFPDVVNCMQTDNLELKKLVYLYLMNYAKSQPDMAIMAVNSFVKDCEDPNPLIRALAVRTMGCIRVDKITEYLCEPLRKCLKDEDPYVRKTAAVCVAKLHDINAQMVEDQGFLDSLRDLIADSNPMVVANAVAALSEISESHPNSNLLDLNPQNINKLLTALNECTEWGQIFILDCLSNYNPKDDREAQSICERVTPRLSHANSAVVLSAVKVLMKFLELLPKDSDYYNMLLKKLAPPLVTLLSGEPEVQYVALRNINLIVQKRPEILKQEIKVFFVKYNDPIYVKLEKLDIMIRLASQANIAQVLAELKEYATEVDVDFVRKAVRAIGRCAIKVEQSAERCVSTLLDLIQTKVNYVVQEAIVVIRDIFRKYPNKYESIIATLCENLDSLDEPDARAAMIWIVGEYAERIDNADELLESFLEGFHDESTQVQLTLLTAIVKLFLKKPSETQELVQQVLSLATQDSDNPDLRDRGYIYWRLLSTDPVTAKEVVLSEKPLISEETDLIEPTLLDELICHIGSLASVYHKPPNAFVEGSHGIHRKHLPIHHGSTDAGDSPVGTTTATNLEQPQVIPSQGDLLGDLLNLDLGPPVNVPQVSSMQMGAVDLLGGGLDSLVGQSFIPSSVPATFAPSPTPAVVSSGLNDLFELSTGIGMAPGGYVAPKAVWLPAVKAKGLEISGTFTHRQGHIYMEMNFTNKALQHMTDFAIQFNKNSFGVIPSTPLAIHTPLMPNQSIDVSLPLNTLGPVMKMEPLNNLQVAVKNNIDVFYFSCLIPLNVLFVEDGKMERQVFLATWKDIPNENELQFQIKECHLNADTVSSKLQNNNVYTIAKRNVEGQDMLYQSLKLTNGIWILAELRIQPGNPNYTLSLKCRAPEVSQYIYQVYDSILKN
# [12] = yeast V-ATPase proton transport modulators, S. cerevisiae, pHLuorin, HTS validation (AID 504600; in the data active = response above about 15%;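 also: plate controls were DMSO for no effect and reference compound for full effect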); details: S. cerevisiae pHLuorin cytosolic pH, at 10 µM, stronger effect = higher value
# [13] = system: anti-desmoglein-3 scFv antibody binding to human DSG3; test: inhibitors of anti-DSG3 scFv binding to DSG3, pilot screen, biochemical, validation compound set, bead-based, flow cytometry (AID 588368;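 active = binding below the plate cutoff, the plate median minus 3 SD, with a reading above zero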;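 also: signal is the median channel fluorescence of bead-bound GFP antibody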); details: Protein G beads, DSG3-Fc, scFv-GFP binding, at 10 µM, stronger effect = lower value
# [14] = inhibitors of fungal efflux pumps CDR1, CDR2, MDR1, pilot screen, validation compound set, multiplex, phenotypic (AID 588506;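 active = efflux inhibition above 0.42, the validation set average plus 4 SD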;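 also: Nile Red retained in cells so higher fluorescence means more efflux inhibition; 0 = negative control wells and 1 = enniatin B 25 µM full block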); details: S. cerevisiae pump-expressing triplex, Nile Red efflux flow cytometry; at 10 µM; stronger effect = higher value; the pumps come from Candida albicans
# [15] = molecular target: ATP-binding cassette sub-family B member 6 (Homo sapiens) (UniProt Q9NP58); test: ABCB6 transporter inhibitors, pilot screen, K562-ABCB6 cells, flow cytometry, validation set (AID 588550;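 active = inhibition above the screen-wide mean plus 3 SD, about 51%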;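 also: 0% = DMSO wells and 100% = benzethonium chloride 70 µM positive control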); details: K562-ABCB6 porphyrin accumulation, 1 h, at 10 µM, stronger effect = higher value
# Sequence of ATP-binding cassette sub-family B member 6 (Homo sapiens) (Q9NP58 whole entry, looked up): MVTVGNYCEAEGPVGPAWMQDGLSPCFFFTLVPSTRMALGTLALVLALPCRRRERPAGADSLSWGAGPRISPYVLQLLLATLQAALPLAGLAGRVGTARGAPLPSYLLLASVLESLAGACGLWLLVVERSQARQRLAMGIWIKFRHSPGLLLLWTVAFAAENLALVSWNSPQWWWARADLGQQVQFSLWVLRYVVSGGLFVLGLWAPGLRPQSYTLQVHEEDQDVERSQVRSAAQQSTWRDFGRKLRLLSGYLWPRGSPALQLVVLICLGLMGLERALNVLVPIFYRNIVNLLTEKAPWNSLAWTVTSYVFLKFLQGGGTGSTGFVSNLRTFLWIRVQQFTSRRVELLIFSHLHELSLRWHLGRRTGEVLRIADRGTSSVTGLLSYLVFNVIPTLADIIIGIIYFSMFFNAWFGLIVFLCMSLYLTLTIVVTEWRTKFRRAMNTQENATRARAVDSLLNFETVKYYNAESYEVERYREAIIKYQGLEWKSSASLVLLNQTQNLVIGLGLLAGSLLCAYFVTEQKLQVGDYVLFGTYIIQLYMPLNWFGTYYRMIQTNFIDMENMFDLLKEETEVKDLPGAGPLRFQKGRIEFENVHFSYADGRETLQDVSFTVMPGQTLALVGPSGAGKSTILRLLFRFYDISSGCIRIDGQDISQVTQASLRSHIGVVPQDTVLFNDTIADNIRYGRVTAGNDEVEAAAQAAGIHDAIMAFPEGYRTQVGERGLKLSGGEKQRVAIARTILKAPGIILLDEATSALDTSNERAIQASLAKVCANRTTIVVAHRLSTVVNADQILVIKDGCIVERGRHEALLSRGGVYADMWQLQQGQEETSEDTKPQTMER
# [16] = promoters of myeloid differentiation in arrested cells, primary screen, cell-based, GFP/MAC1 double positive, flow cytometry, validation set (AID 588685;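 active = differentiation response of at least 50%, scaled between solvent and reference control, from cells with both markers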;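 also: compound exposure lasts four days before antibody staining and flow analysis; 0% = DMSO wells and 100% = 5 µM fulvestrant positive control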); details: ER-HoxA9 marrow cells, stronger effect = higher value, normalized: vehicle 0, fulvestrant 100
# [17] = measured here: mother cell gate
# [18] = measured here: mother cell gate response
# [19] = measured here: daughter cell gate
compound,measurement,setting,value
Oc1ccc(COCc2ccccc2)c2cccnc12,GFP response vs DMSO,[1],98% (inactive)
same,GFP response vs DMSO,[1]; [17],93.8%
same,GFP response relative to DMSO,[2],149% (inactive)
same,GFP response relative to DMSO,[2]; measured here: daughter cell gate response,138%
same,GFP response relative to DMSO,[2]; [18],152%
same,GFP response vs DMSO,[3],114% (inactive)
same,"GFP response, % of DMSO",[4],98.6% (inactive)
same,"GFP response, % of DMSO",[5],95.8% (inactive)
same,"GFP response, % of DMSO",[5]; [19],101%
same,"GFP response, % of DMSO",[5]; [17],91.5%
same,double positive events,[6],65.9%
same,vesicle binding response,[6],129% (inactive)
same,inhibition,[7],-0.43% (inactive)
same,superoxide response (% of plate),[8],75.4% (inactive)
same,aptamer binding inhibition,[9],0% (inactive)
same,response,[10],-7.8% (inactive)
same,inhibition,[11],-1% (inactive)
same,response,[12],2.93% (inactive)
same,binding (% of control),[13],101% (inactive)
same,efflux inhibition (fraction of control),[14],0.12 (inactive)
same,inhibition,[15],1% (inactive)
same,differentiation response,[16],40.8% (inactive)
O=c1[nH]c(-c2ccccn2)nc(C(F)(F)F)c1Br,GFP response vs DMSO,[1],110% (inactive)
same,GFP response vs DMSO,[1]; [19],102%
same,GFP response vs DMSO,[1]; [17],101%
same,GFP response relative to DMSO,[2],247% (active)
same,GFP response relative to DMSO,[2]; [18],219%
same,GFP response vs DMSO,[3],118% (inactive)
same,"GFP response, % of DMSO",[4],91.2% (inactive)
same,"GFP response, % of DMSO",[5],112% (inactive)
same,"GFP response, % of DMSO",[5]; [19],106%
same,"GFP response, % of DMSO",[5]; [17],103%
CCc1nnc(NC(=O)c2nc(S(=O)(=O)Cc3ccccc3)ncc2Cl)s1,GFP response vs DMSO,[1],94.9% (inactive)
same,GFP response vs DMSO,[1]; [19],95.9%
same,GFP response vs DMSO,[1]; [17],91.4%
same,GFP response relative to DMSO,[2],98.9% (inactive)
same,GFP response vs DMSO,[3],103% (inactive)
same,"GFP response, % of DMSO",[4],97.3% (inactive)
same,"GFP response, % of DMSO",[5],101% (inactive)
same,"GFP response, % of DMSO",[5]; [19],103%
same,"GFP response, % of DMSO",[5]; [17],97.1%
O=C(Nc1nc(-c2ccccc2)cs1)c1cccnc1,GFP response vs DMSO,[1],101% (inactive)
same,GFP response vs DMSO,[1]; [19],102%
same,GFP response vs DMSO,[1]; [17],101%
same,GFP response relative to DMSO,[2],103% (inactive)
same,GFP response vs DMSO,[3],98.3% (inactive)
same,"GFP response, % of DMSO",[4],91% (inactive)
same,"GFP response, % of DMSO",[5],98.3% (inactive)
Cn1c(C(=O)O)cc2c(=O)n3ccccc3nc21,GFP response vs DMSO,[1],101% (inactive)
same,GFP response vs DMSO,[1]; [19],99.3%
same,GFP response vs DMSO,[1]; [17],99%
same,GFP response relative to DMSO,[2],97.7% (inactive)
same,GFP response vs DMSO,[3],104% (inactive)
same,"GFP response, % of DMSO",[4],102% (inactive)
same,"GFP response, % of DMSO",[5],104% (inactive)
same,"GFP response, % of DMSO",[5]; [19],104%
same,"GFP response, % of DMSO",[5]; [17],95.6%
COc1ccccc1-c1noc(-c2cccnc2)n1,GFP response vs DMSO,[1],95.3% (inactive)
same,GFP response vs DMSO,[1]; [19],93%
same,GFP response vs DMSO,[1]; [17],95.4%
same,GFP response relative to DMSO,[2],97.7% (inactive)
same,GFP response vs DMSO,[3],108% (inactive)
same,"GFP response, % of DMSO",[4],96.6% (inactive)
same,"GFP response, % of DMSO",[5],95.8% (inactive)
same,"GFP response, % of DMSO",[5]; [19],88.7%
same,"GFP response, % of DMSO",[5]; [17],82.6%
C/C(=N\NC(=O)c1ccc(Cl)c(Cl)c1)c1ccccn1,GFP response vs DMSO,[1],104% (inactive)
same,GFP response vs DMSO,[1]; [19],96.4%
same,GFP response vs DMSO,[1]; [17],88.5%
same,GFP response relative to DMSO,[2],269% (active)
same,GFP response vs DMSO,[3],118% (inactive)
same,"GFP response, % of DMSO",[4],127% (inactive)
same,"GFP response, % of DMSO",[5],114% (inactive)
same,"GFP response, % of DMSO",[5]; [19],97.6%
same,"GFP response, % of DMSO",[5]; [17],99.3%
N/C(=N\OC(=O)c1ccc(Cl)cc1Cl)c1ccccc1,GFP response vs DMSO,[1],98.4% (inactive)
same,GFP response relative to DMSO,[2],155% (active)
same,GFP response vs DMSO,[3],106% (inactive)
same,"GFP response, % of DMSO",[4],80.1% (inactive)
same,"GFP response, % of DMSO",[5],151% (active)
COc1ccccc1/C=C/C(=O)c1ccc(Cl)cc1,GFP response vs DMSO,[1],102% (inactive)
same,GFP response relative to DMSO,[2],92.6% (inactive)
same,GFP response vs DMSO,[3],97.8% (inactive)
same,"GFP response, % of DMSO",[4],98.9% (inactive)
same,"GFP response, % of DMSO",[5],103% (inactive)
